Measured values: paper PMC4552634, “A New Set of Chemical Starting Points with Plasmodium falciparum Transmission-Blocking Potential for Antimalarial Drug Discovery” (PLoS ONE, 2015)
Hit rate of the full screen: of about 13,000 compounds, about 3,200 (25%) showed an effect of 50% or more. The list shows a part of the results.

The compounds below were run on P. falciparum stage V gametocytes. Conditions: 48 h, 5 µM; inhibitor.
Set-up: BacTiter-Glo ATP luminescence viability of purified stage V gametocytes in 384-well plates, per cent inhibition versus DMSO

SMILES	% Inhibition [%]
COc1cc(NC(=O)c2ccc(-c3ccc(C(C)=O)cc3)s2)ccc1OCCN1CCCC1 [TCMDC-138864]	-4.371
Cl.c1ccc2c(NCCOCCNc3c4ccccc4nc4ccccc34)c3ccccc3nc2c1 [TCMDC-124265]	121.8
COc1ccc(Nc2ncc3c(-c4ccc(NC(=O)c5cccc(C(F)(F)F)c5)cc4)c[nH]c3n2)cc1OC [TCMDC-138863]	-42.22
CC1(C)N=C(N)N=C(N)N1OCCCCON1C(N)=NC(N)=NC1(C)C [TCMDC-131630]	2.586
CC(C(=O)NC1CCN(c2ccnc(Nc3ccc(F)cc3)n2)C1)c1ccc(Cl)cc1 (stereo not drawn) [TCMDC-133596]	19.11
Cc1cc(NC(=O)c2ccc(-c3ccccc3)cc2)no1 [TCMDC-123478]	45.67
Cc1ccc(N/C(N)=N/c2ncccc2OCc2c(F)cccc2Cl)cc1 [TCMDC-138944]	83.96
CC(C)CCN(Cc1cncn1Cc1cccc(Cl)c1)C(=O)c1cncc(-c2ccccc2)c1 [TCMDC-132465]	21.61
COc1cc(Cc2cnc(N)nc2N)ccc1OCC(=O)Nc1ccc(C)cc1 [TCMDC-138679]	5.317
COC(=O)c1c(C#N)c(OC)cc(O)c1CSC[C@H](Nc1nc(-c2ccc([N+](=O)[O-])cc2)cs1)C(=O)NCCN1CCCCC1 [TCMDC-138651]	-15.18
COc1ccc(-c2cccc(NC(=O)c3ccc(C#N)cc3)c2)cc1CN1CCCN(C)CC1 [TCMDC-132609]	-22.05
Cc1cc(CN2CCC(Nc3ncc(-c4ccsc4)c4nc(C(F)(F)F)ccc34)CC2)no1 [TCMDC-125306]	66.69
CN(CCCc1c[nH]c2ccccc12)CC1CCN(C(=O)/C=C/c2ccc(Cl)c(Cl)c2)CC1 [TCMDC-140117]	55.67
C=CCc1cc(Br)ccc1OCCCON1C(N)=NC(N)=NC1(C)C [TCMDC-131341]	13.45
COc1ccc2nc(/C=C/c3cccc4ccc(C)nc34)[nH]c2c1 [TCMDC-138821]	-26.73
CCc1cn(CCCOC)c2ccc(C(=O)N[C@@H](Cc3ccccc3)[C@H](O)CNCc3cccc(C(F)(F)F)c3)cc12 [TCMDC-135241]	4.563
C=C(C)CSc1nc2c(c(=O)n1CCc1ccccc1)C1(CCCC1)Cc1ccccc1-2 [TCMDC-123892]	66.35
CC(=O)Nc1ccc(C(=O)Nc2ccc(-c3cccc(-c4nc5ccccc5[nH]4)c3)cc2)cn1 [TCMDC-136819]	-15.84
COc1ccc(S(=O)(=O)N2CCCC(C)C2)cc1N1CCN(C(=O)c2ccc([N+](=O)[O-])o2)CC1 (stereo not drawn) [TCMDC-124803]	27.68
O=C(Cc1cc(=O)oc2cc(O)ccc12)NC1CCC(CN2CCC(c3c[nH]c4ccccc34)CC2)CC1 (stereo not drawn) [TCMDC-139882]	-52.99
O=C(COC(=O)c1cccc(S(=O)(=O)N2CCc3ccccc32)c1)NNC(=O)c1cccs1 [TCMDC-124334]	26.4

SMILES	% Inhibition [%]
O=C(Nc1c(F)cccc1F)c1cccc(-c2nn3ccccc3c2-c2ccnc(Nc3cccc(-c4cnco4)c3)n2)c1 [TCMDC-135743]	-41.11
CCCN(CCC)CCCNc1ccc(C(=O)Nc2ccc(C(C)C)cc2)cc1[N+](=O)[O-] [TCMDC-125688]	90.5
COc1cccc(CNC(=O)NC2CCN(c3ccnc(Nc4ccc(F)cc4)n3)C2)c1 (stereo not drawn) [TCMDC-133604]	-32.96
Cc1c(Cn2ncc(N3CCC(N)CC3)c(Cl)c2=O)cccc1NC(=O)Nc1ccc(-c2ccccc2)cc1 [TCMDC-141931]	109.1
COc1ccc(-c2nc(NCc3ccccc3)c3cc(OC)c(OC)cc3n2)cc1 [TCMDC-132018]	17.4
CCNCc1ccc(-c2cccc(-c3nc4ccccc4[nH]3)c2)cc1 [TCMDC-132568]	85.38
Cn1cncc1C(=O)Nc1ccc(-c2ccc(-c3nc4ccc(C(F)(F)F)cc4[nH]3)cc2)cc1 [TCMDC-137065]	-63.66
O=C(Cn1cc(C(F)(F)F)cc(Cl)c1=O)N1CCN(S(=O)(=O)c2ccc(Cl)cc2)CC1 [TCMDC-123617]	70.99
O=C(NCCCCN1CCC(c2ccc3ccccc3c2O)CC1)c1ccc(NC(=O)c2ccc(Cl)cc2)cc1 [TCMDC-138654]	82.05
COc1cc(CCCOc2c(N)nc(N)nc2N)cc(OC)c1OC [TCMDC-131361]	8.778
COc1ccc2nccc([C@@H](O)CN3CCC(NC(=O)C(c4cc5ccccc5o4)N4CCN(Cc5ccccc5)CC4)CC3)c2c1 (stereo partly drawn) [TCMDC-140988]	30.33
CC(c1cccc(Nc2nccc(-c3c(-c4cccc(NC(=O)c5c(F)cccc5F)c4)nn4ncccc34)n2)c1)S(C)(=O)=O (stereo not drawn) [TCMDC-135696]	-68.26
COc1ccc(CNC2CCN(C)CC2)cc1-c1ccc(S(=O)(=O)NC2CCC2)c(F)c1 [TCMDC-132263]	28.54
CN1CCC(N(Cc2ccc(N3CCN(Cc4c[nH]c5ccc(Cl)cc45)CC3)nc2)C2CC2)CC1 [TCMDC-125090]	56.06
Cc1cc(NC(=O)Nc2ccc(I)c(OCCN(C)C)c2)ccc1Br [TCMDC-139108]	-4.695
CCN(CC)c1ccc(C=CC(=O)NCCN2CCC(N(C)C3CCCCC3C)CC2)cc1 (stereo not drawn) [TCMDC-124445]	-34.59
NC(N)=Nc1ccc(NC(=O)Nc2ccc(N=C(N)N)cc2)cc1 [TCMDC-137208]	-16.48
COc1ccc2nccc([C@@H](O)CN3CCC(NC(=O)c4ccc(-c5ccccc5)s4)CC3)c2c1 [TCMDC-141106]	10.46
O=C(Nc1ccc(Cl)cc1)c1cccc(S(=O)(=O)NC2CCN(CC3CCCCC3)CC2)c1 [TCMDC-132807]	80.59
CC(C)N1CCC(N(Cc2ccc(-c3ccc(C(F)(F)F)cc3)cc2)C(=O)Cn2c(SCc3cccc(F)c3F)nc(=O)c3ccccc32)CC1 [TCMDC-141312]	121.2
CN(Cc1ccc(NC(=O)NC2CCN(C(=O)/C=C/c3ccc(Cl)c(Cl)c3)CC2)cc1)C1CCOCC1 [TCMDC-140523]	15.53
